# The source made the active and inactive calls. How the calls were made is not given here.
# Target: Histone deacetylase 7 (Homo sapiens) (UniProt Q8WUI4)
# Assay: HDAC7 deacetylase inhibition, profiling panel, selectivity assay for E-cadherin restoration project, biochemical, human (AID 651907)
# Chain of Histone deacetylase 7 (Homo sapiens) (Q8WUI4 whole entry, looked up): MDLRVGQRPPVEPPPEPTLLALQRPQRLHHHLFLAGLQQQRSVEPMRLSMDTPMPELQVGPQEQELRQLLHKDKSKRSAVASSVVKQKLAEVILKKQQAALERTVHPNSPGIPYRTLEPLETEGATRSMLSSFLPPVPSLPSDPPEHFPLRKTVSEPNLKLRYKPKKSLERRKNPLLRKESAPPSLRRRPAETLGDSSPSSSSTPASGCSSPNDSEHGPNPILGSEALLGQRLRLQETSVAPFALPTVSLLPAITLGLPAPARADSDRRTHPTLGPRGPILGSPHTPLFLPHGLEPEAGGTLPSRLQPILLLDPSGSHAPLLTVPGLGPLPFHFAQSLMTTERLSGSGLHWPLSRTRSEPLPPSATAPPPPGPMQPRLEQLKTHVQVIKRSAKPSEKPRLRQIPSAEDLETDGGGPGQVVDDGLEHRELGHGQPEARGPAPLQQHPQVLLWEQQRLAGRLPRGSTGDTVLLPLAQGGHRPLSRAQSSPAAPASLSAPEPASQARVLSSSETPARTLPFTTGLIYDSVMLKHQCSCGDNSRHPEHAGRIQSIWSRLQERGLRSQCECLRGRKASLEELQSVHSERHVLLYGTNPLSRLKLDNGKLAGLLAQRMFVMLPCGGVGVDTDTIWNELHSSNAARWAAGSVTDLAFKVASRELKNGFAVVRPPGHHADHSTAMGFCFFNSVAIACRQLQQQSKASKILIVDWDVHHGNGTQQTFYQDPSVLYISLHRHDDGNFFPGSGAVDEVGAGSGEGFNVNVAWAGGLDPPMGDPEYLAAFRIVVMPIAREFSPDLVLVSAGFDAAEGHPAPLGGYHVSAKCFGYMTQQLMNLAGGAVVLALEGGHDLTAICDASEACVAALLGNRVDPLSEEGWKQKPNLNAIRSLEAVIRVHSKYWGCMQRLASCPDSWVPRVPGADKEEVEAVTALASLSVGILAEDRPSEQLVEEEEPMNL
smiles,measurement,value
O=C(NCCCNC(=O)c1ccc[nH]c1=O)c1cc(-c2ccccc2)on1,outcome,inactive
